Results filed as inconclusive are left out. The source made the active and inactive calls. The call rests on the fitted dose curve; in most records, active means well fitted inhibition curve with a large enough effect; inconclusive means small, poorly fitted or top-dose-only effect; inactive means flat fitted curve, though single readings scatter. Peptide text beside a SMILES is read from it.

This assay relates to CRL-7250. Put plainly: qHTS assay to identify novel small-molecules to repurpose for Merkel cell carcinoma treatment (AID 1296009). Further: nearly all actives have a fitted effect of over 60% in size. Conditions: MCC and control cell lines, CellTiter-Glo viability, 72 h; series mostly up to 92 µM; activity change, negative = cytotoxicity: at the top concentration. The gist of the method: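 Cells exposed to NPC (8-point) and MIPE (11-point) compound dilutions for 72 hr at 37 degree celsius; viability read by CellTiter-Glo luminescence, normalized to no-cell and DMSO in-plate controls.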
With `C=C(C)[C@@H]1CC[C@]2(C)CC[C@]3(C)C(CCC4[C@@]5(C)CC[C@H](O)C(C)(C)C5CC[C@]43C)C12` (some centres not stated), the “outcome” value was “inactive [at 17.4 µM]”. Consider `C=C1CCC2[C@@](C)(C=O)CCC[C@]2(C)[C@H]1CC/C(C)=C/CO` (some centres not stated), for which the outcome was inactive.

In the case of `CC1NC(=O)CNC(=O)C(C(C)C)NC(=O)C2CCCN2C(=O)C(C(C)C)NC(=O)C(Cc2c[nH]c3ccccc23)NC1=O` (configuration not stated) (cyclo(GAWVPV); configuration not given here), the “outcome” value is “inactive [at 17.4 µM]”. Take `COc1cc(OC)cc(-c2ccc3c(-c4ccc(F)cc4)[nH]nc3n2)c1`: the compound was classed as inactive.

As for `C/C(=C\CCC1(C)C2CCC(C2)C1(C)O)C(=O)O` (configuration not stated), the compound was classed as inactive. Turning to `COC(=O)c1cc(OC)cc(OC)c1C(=O)c1c(OC)cc2c(c1O)C1CCC(O)C(C)(O2)O1` (configuration not stated), the “outcome” value was “inactive [at 17.4 µM]”. Take `C[C@H](Oc1ccc(S(C)(=O)=O)cc1C(=O)N1CCN(c2ncc(C(F)(F)F)cc2F)CC1)C(F)(F)F`: the compound was classed as inactive.

Take `CC(O)C/C=C/C=C/C(=O)OC1C=C2COC(=O)C2(O)C2(C)CCCC(C)(C)C12` (configuration not stated): the compound was classed as inactive. With `COc1ccc(-c2nc(-c3ccc(-c4cccc(Cl)c4)o3)[nH]c2-c2ccc(OC)cc2)cc1` the entry was “inactive”; with `O=C(O)c1cc(-c2c(-c3ccccc3)nn3ccccc23)n[nH]c1=O`, “inactive”. With `C[C@@H]1CC[C@]2(C(=O)OC3OC(CO)C(O)C(O)C3O)CC[C@]3(C)C(=CCC4[C@@]5(C)CC[C@H](O)[C@](C)(C(=O)O)C5CC[C@]43C)C2[C@]1(C)O` (some centres not stated) the entry was “inactive [at 17.4 µM]”; with `CC(C)(OC1OC(CO)C(O)C(O)C1O)C1CCC(O)(CO)C2CC(=O)C(C)(O)C2C1` (configuration not stated), “inactive [at 17.4 µM]”.
